# ChEMBL document CHEMBL3988442, “University of Dundee, Small-Polar-MMV Screening Library” (2021)
# The whole screen tested about 69,000 compounds, of which about 1,000 (1.4%) showed an effect of 50% or more. Shown is part of a subset that was picked to be rich in strong results.
# Tested on: Leishmania donovani
# Test: Leishmania intramacrophage assay
# Type: functional, organism-based
# Parameters: scale not given: in the data most compounds retested in dose-response had high values
compound,measurement,setting,value
CC(c1nc(C2CC2)no1)N(C)Cc1ccc2c(c1)OCCO2 (centres undefined),Percent Effect,"30.3 µM, […]",14.22%
COc1ccc2cc(CN(C)C(C)c3nc(C(C)(C)C)no3)ccc2c1 (centres undefined),Percent Effect,"30.3 µM, […]",20.66%
COc1ccc2cc(CN(C)C(C)c3nc(C4CC4)no3)ccc2c1 (centres undefined),Percent Effect,"30.3 µM, […]",57.64%
CSCc1noc(CNC(=O)c2cc(C)c(C)[nH]c2=O)n1,Percent Effect,"30.3 µM, […]",20.7%
O=C(CN1CCC(Nc2ncccn2)CC1)Nc1ccccc1,Percent Effect,"30.3 µM, […]",51.04%
Cc1cnc(NC2CCN(CC(=O)Nc3ccccc3)CC2)nc1C,Percent Effect,"30.3 µM, […]",18.37%
COc1ccnc(NC2CCN(CC(=O)Nc3ccccc3)CC2)n1,Percent Effect,"30.3 µM, […]",-0.8363%
CCc1nnc(CN(CC)C(=O)C2CC(=O)N(C3CCCC3)C2)o1 (centres undefined),Percent Effect,"30.3 µM, […]",-15.82%
Cc1nn(C)c(Oc2ccc(Cl)cc2)c1CN1CCC(CN)C1 (centres undefined),Percent Effect,"30.3 µM, […]",74.8%
Cc1nn(C)c(Oc2ccc(Cl)cc2)c1CN1CC[C@H](CO)[C@@H](O)C1,Percent Effect,"30.3 µM, […]",9.933%
Cc1nn(C)c(Oc2ccc(Cl)cc2)c1CN1CCOC(CN)C1 (centres undefined),Percent Effect,"30.3 µM, […]",3.142%
Cc1cccc(SC2CCN(C(=O)CCCS(N)(=O)=O)CC2)c1,Percent Effect,"30.3 µM, […]",24.28%
Cc1cccc(SC2CCN(C(=O)CCCn3cnnn3)CC2)c1,Percent Effect,"30.3 µM, […]",53.34%
CC(=O)NCCCC(=O)N1CCC(Sc2cccc(C)c2)CC1,Percent Effect,"30.3 µM, […]",42.91%
CCOCC(=O)N1CSCC1C(=O)N(C)Cc1ccco1 (centres undefined),Percent Effect,30 µM,13.38%
Cc1nc(N2CC[C@@H](c3ccc4ccccc4c3)[C@H](O)C2)no1,Percent Effect,"30.3 µM, […]",18.28%
CCCc1nc(N2CC[C@@H](c3ccc4c(c3)OCO4)[C@H](O)C2)no1,Percent Effect,"30.3 µM, […]",11.09%
CCCc1nc(N2CC[C@@H](c3ccc4ccccc4c3)[C@H](O)C2)no1,Percent Effect,"30.3 µM, […]",50.36%
Cc1cc(N2CCc3c(nc(C(C)C)n3C)C2)nc(N)n1,Percent Effect,"30.3 µM, […]",17.43%
Cc1nc(C)n(CC2CCCN(CC(=O)Nc3ccncc3)C2)n1 (centres undefined),Percent Effect,30 µM,29.85%
Cc1nc(C)n(CC2CCCN2CC(=O)Nc2cccnc2)n1 (centres undefined),Percent Effect,"30.3 µM, […]",2.659%
Cc1nc(C)n(CC2CN(CC(=O)Nc3cccnc3)CCO2)n1 (centres undefined),Percent Effect,"30 µM, 30.03 µM",31.54%
Cc1nc(C)n(CC2CCCN2CC(=O)Nc2ccncc2)n1 (centres undefined),Percent Effect,"30.3 µM, […]",50.98%
Cc1nc(C)n(CC2CCCCN2CC(=O)Nc2ccncc2)n1 (centres undefined),Percent Effect,"30 µM, 30.03 µM",-8.014%
Cc1nc(C)n(CC2CCCN(CC(=O)Nc3cccnc3)C2)n1 (centres undefined),Percent Effect,"30.3 µM, […]",59.36%
Cc1nc(CN(C)C2CCCN(Cc3noc(C4CC4)n3)C2)oc1C (centres undefined),Percent Effect,30 µM,-8.721%
OCc1ccc(-c2nccn2CCc2nc3c(s2)CCCC3)o1,Percent Effect,"30.3 µM, […]",-3.192%
O=C(NCCc1ccn(-c2ccc(F)cc2)n1)C1CCCOC1 (centres undefined),Percent Effect,"30.3 µM, […]",11.22%
CCN(CC)C(=O)NC(C)c1ccc(Oc2cccnc2)c(F)c1 (centres undefined),Percent Effect,"30.3 µM, […]",-9.456%
CC(NC(=O)N(C)C1CC1)c1ccc(Oc2cccnc2)c(F)c1 (centres undefined),Percent Effect,"30.3 µM, […]",4.744%
CC(NC(=O)CN(C)C(C)C)c1ccc(Oc2cccnc2)c(F)c1 (centres undefined),Percent Effect,"30.3 µM, […]",51.39%
C=C(C)COc1cccc(C(=O)N(CC)Cc2noc(C)n2)c1,Percent Effect,"30.3 µM, […]",17.93%
Cc1nc[nH]c1CN(Cc1ccccc1F)C1CC(C)(C)NC(C)(C)C1.O=C(O)CC(O)(CC(=O)O)C(=O)O,Percent Effect,"30.3 µM, […]",53.75%
Cc1nc[nH]c1CN(Cc1ccccc1)C1CC(C)(C)NC(C)(C)C1.O=C(O)CC(O)(CC(=O)O)C(=O)O,Percent Effect,"30.3 µM, […]",45.23%
Cc1cc2c(N)nc(=O)n(CC(=O)Nc3ccccc3)c2s1,Percent Effect,"30.3 µM, […]",6.295%
Cc1cc2c(N)nc(=O)n(CC(=O)Nc3cccc(Cl)c3)c2s1,Percent Effect,"30.3 µM, […]",52.64%
COc1cccc(NC(=O)Cn2c(=O)nc(N)c3cc(C)sc32)c1,Percent Effect,"30.3 µM, […]",12.79%
Cc1nc(CN2CCN(C(=O)NC(C)Cn3ccnc3)CC2)cs1 (centres undefined),Percent Effect,30 µM,14.72%
CNC(=O)C1CCN(CC(=O)Nc2cc(C(C)C)no2)CC1,Percent Effect,30 µM,21.46%
CS(=O)(=O)NCc1noc2c1CN(C(=O)C1CCC1)CC2,Percent Effect,"30.3 µM, […]",11.5%
CCN1CC(CN(C)Cc2nc(-c3ccoc3)oc2C)CC1=O (centres undefined),Percent Effect,"30.3 µM, […]",-10.15%
CCN1CC(CN(C)Cc2nc(-c3ccc(C)o3)oc2C)CC1=O (centres undefined),Percent Effect,"30.3 µM, […]",59.94%
CCN1CC(CN(C)Cc2nc(-c3ccc(F)cc3)oc2C)CC1=O (centres undefined),Percent Effect,"30.3 µM, […]",13.51%
CN(C)C(=O)C1(c2cnccn2)CCCN1C(=O)Cc1ccsc1 (centres undefined),Percent Effect,"30.3 µM, […]",25.36%
CCn1c(C)nc2cc(NC(=O)CC3CCN(S(C)(=O)=O)CC3)ccc21,Percent Effect,"30.3 µM, […]",32.47%
CC(C)CCN1Cc2c(C(=O)O)ncn2-c2ccccc2S1(=O)=O,Percent Effect,"30 µM, 30.03 µM",-20.47%
CCN1Cc2c(C(=O)NC)ncn2-c2ccccc2S1(=O)=O,Percent Effect,"30.3 µM, […]",2.291%
CNC(=O)c1ncn2c1CN(CCC(C)C)S(=O)(=O)c1ccccc1-2,Percent Effect,"30.3 µM, […]",54.17%
COc1ccc(CNC(=O)c2ccoc2CN2CCNC(=O)C2)cc1,Percent Effect,"30.3 µM, […]",-8.396%
CC(C)N(C)Cc1cn2c(n1)CN(C(=O)c1ccc[nH]1)CC2,Percent Effect,"30.3 µM, […]",13.65%
Cc1cc(-c2cnc(C(C)C)nc2CN(C)C(=O)c2ccccn2)on1,Percent Effect,"30.3 µM, […]",10.54%
CC(C)N(C)CCCNC(=O)c1cnn(C(C)(C)C)c1C(F)(F)F,Percent Effect,"30.3 µM, […]",10.25%
FC(F)(F)c1cccc(OC2CCN(Cc3ncc[nH]3)CC2)c1,Percent Effect,"30.3 µM, […]",17.17%
Nc1cc(C(=O)N2CCC(Oc3cccc(C(F)(F)F)c3)CC2)ccn1,Percent Effect,"30.3 µM, […]",3.315%
OC1(CNCCN2CCc3ccccc32)CNCCOC1 (centres undefined),Percent Effect,"30.3 µM, […]",12.43%
OC1(CN2CCC(Oc3cccnc3)CC2)CNCCOC1 (centres undefined),Percent Effect,"30.3 µM, […]",-1.613%
OC1(CN2CCN(c3cccc(C(F)(F)F)c3)CC2)CNCCOC1 (centres undefined),Percent Effect,"30.3 µM, […]",51.12%
FC(F)(F)c1cccc(OC2CCN(Cc3ccccn3)CC2)c1,Percent Effect,"30.3 µM, […]",-24.32%
OC1(CN2CCC(Oc3cccc(C(F)(F)F)c3)CC2)CNCCOC1 (centres undefined),Percent Effect,"30.3 µM, […]",78.32%
CC(N)C(=O)N1CCC(Oc2cccc(C(F)(F)F)c2)CC1 (centres undefined),Percent Effect,"30.3 µM, […]",75.62%
OC1(CN2CCC(Oc3cccc(C(F)(F)F)c3)CC2)CCNC1 (centres undefined),Percent Effect,"30.3 µM, […]",100.3%
O=C(c1ccncc1)N1CCC(Oc2cccc(C(F)(F)F)c2)CC1,Percent Effect,"30.3 µM, […]",7.291%
FC(F)(F)c1cccc(OC2CCN(Cc3c[nH]cn3)CC2)c1,Percent Effect,"30.3 µM, […]",0.2013%
OC1(CN2CCCC2)COCCN(c2cc(C(F)(F)F)ccn2)C1 (centres undefined),Percent Effect,"30.3 µM, […]",29.85%
